# From PubChem BioAssay (NCI)
# Compounds without any hit were thinned out: in the full panel of roughly 83,000, 20% have a hit.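 Single-dose data. Exposure time 48 hours. Values below 10 considered active.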 Values without a mark were called inactive. Activity calls are given as the source filed them.
# What was measured:
# Test in all cases: NCI-60 one-dose screen, 48 h (100 = growth as untreated, 0 = no growth, -100 = all killed)
# Conditions in all cases: 10 µM unless noted
# [1] = system: SR leukemia
# [2] = system: RPMI-8226 leukemia
# [3] = system: OVCAR-8 ovarian
# [4] = system: OVCAR-5 ovarian
# [5] = system: OVCAR-4 ovarian
# [6] = system: SK-OV-3 ovarian
# [7] = system: IGROV1 ovarian
# [8] = system: HS 578T breast
# [9] = system: NCI/ADR-RES ovarian
# [10] = system: T-47D breast
# [11] = system: BT-549 breast
# [12] = system: MDA-MB-435 melanoma
# [13] = system: SW-620 colon
# [14] = system: MCF7 breast
# [15] = system: HCC-2998 colon
# [16] = system: KM12 colon
# [17] = system: OVCAR-3 ovarian
# [18] = system: HCT-116 colon
Structure (SMILES),growth [1],growth [2],growth [3],growth [4],growth [5],growth [6],growth [7],growth [8],growth [9],growth [10],growth [11],growth [12],growth [13],growth [14],growth [15],growth [16],growth [17],growth [18]
CCOC(=O)Oc1c(OC)cc(C(=O)c2ccc(OC)c(OC(=O)CCl)c2OC)cc1OC,29.4%,18.4%,25.5%,77%,79.8%,19.7%,40.4%,15.2%,-5.85% (active),36.2%,42.4%,-35.9% (active),21.9%,16.6%,43.3%,21.9%,,
CCOC(=O)c1cc(C(=O)c2ccc(OC)cc2)n2ccc(/C=C/c3cc[n+](CC(=O)c4ccc(OC)cc4)cc3)cc12,-29.5% (active),10.4%,21.1%,87.1%,16.1%,109%,,105%,98.1%,36.3%,86%,77%,5.72% (active),-62.6% (active),36.7%,91.9%,60.9%,3.01% (active)
CCCCCCNC(=O)Nc1ccc2cc3ccc(NC(=O)NCCCCCC)cc3nc2c1,-33% (active),0.729% (active),-82.7% (active),9.67% (active),56.9%,13.2%,11.4%,,100%,-24.8% (active),89.4%,,-78.1% (active),-57.4% (active),-24.5% (active),19.4%,,
CCc1ccc(-c2cn3ccnc3c(-c3ccc4ncn(Cc5ccccc5)c4c3)n2)cc1,50.1%,44.6%,69.2%,85.1%,64.9%,99.4%,,78.2%,58.8%,5.18% (active),84.1%,49.1%,81.2%,42%,74.8%,54.3%,68.8%,38.8%
Cc1ccc(NC(=O)c2cc(-c3nc4ccccc4s3)c(=O)n(NS(=O)(=O)c3ccc(Cl)cc3)c2N)cc1,95%,94.6%,103%,110%,103%,108%,,104%,105%,98.7%,115%,99.4%,111%,93.7%,118%,98.8%,103%,95.6%
NC(=O)Nc1ccc(-n2cnc3cc(-c4ccc(O)cc4)ccc32)cc1,88.1%,91.5%,97.4%,97.5%,89%,137%,,109%,103%,59.7%,88.2%,96.8%,114%,93.7%,110%,21.8%,108%,91.8%
CC1(C)CC(=O)C2=C(C1)N(c1ccc(F)cc1F)C(N)=C(C#N)C2c1cc(Br)ccc1F (stereo unspecified),31%,80.6%,86.7%,107%,83.1%,131%,94.3%,105%,,110%,106%,,89.6%,95%,107%,88.7%,,80.9%
Nc1c(C(=O)Nc2cccc3cnccc23)sc2nc3c(cc12)C(=O)CCC3,59.5%,88.9%,100%,107%,102%,96.5%,,84.3%,102%,105%,83.4%,7.12% (active),,53.8%,97.4%,71.5%,93.4%,86%
CCCCNC(=O)Oc1ccc(/C(=C(\C)c2ccccc2)c2ccc(OCCN3CCCCC3)cc2)cc1,0.363% (active),42.7%,71.9%,89.5%,75.4%,71.6%,,56.9%,63.1%,31.6%,62%,67.8%,60.8%,22.5%,79%,52.1%,64.7%,42.8%
